Reference: PubChem BioAssay AID1508600 (Functional Genomics Laboratory (NCATS/FGL), 2020)
The whole screen tested about 53,000 sequences, of which about 3,700 (7%) were called active.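 The calls were made as follows: active = gene knockdowns whose robust z-score for IL-1 alpha signal is at least 2 or at most -2, so actives lie on both sides; inactive = the rest.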 Many of the other results were omitted from the sample, so actives are more common in it than they were.

Experiment: Components of the Cytosolic LPS Sensing Pathway: Gene Identification via Genome-wide siRNA Screen;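 also: robust z of the log signal after scaling to non-targeting control siRNA wells of the plate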
Conditions: RAW264.7 macrophages, IL-1a HTRF, actives lie on both sides, screened at 100 nM (by protocol), cells primed 5 h with Pam3CSK4 first
How it was run: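 Mouse macrophage line RAW264.7 is transfected with siRNA (100 nM final), grown 48h, primed with TLR ligand Pam3CSK4 5 h and given intracellular LipidA 24 h. IL-1a in supernatant is read by HTRF and viability by luminescence.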

Sequence | z-score
GCAGGCCAGAGUAGUCAUGTT against Them6 | 0.579 (inactive)
GCAUACCUCCGUAUUGUGATT against Snx30 | -0.868 (inactive)
GGAAGAGGACCAAAGUGCUTT against Pnpla7 | 1.75 (inactive)
GGAUAUCACUUGCUAUUCCTT against Abraxas2 | -0.406 (inactive)
GGGCUCCACUACCUAAUCATT against Gpr83 | -1.07 (inactive)
GGUCAGAAGAGAUGCCAAUTT against Hcar1 | -0.494 (inactive)
GGCCAAAGUCCAUUCAUUCTT against Olfr1120 | 1.31 (inactive)
GGAAAGAAUCCACUUGCAUTT against Xkr5 | -1.35 (inactive)
GUGACACCUUUAUGGAGAGTT against Olfr1271 | 0.267 (inactive)
GGAGAGAUGGUAUUGUUGGTT against Olfr1298 | -0.0094 (inactive)
GAUUCAGCAUUAUUUCUGUTT against Olfr980 | 0.524 (inactive)
GCAUUGGCAGACCCGAGUUTT against Pir | 0.238 (inactive)
GGACCUGUGUGUUCUUUGATT against Amhr2 | -0.505 (inactive)
GGAGAGUAAAACCAAUACATT against Fam76a | -0.0433 (inactive)
GGGAGUUAAACUUCUCUGCTT against Tlr13 | -0.0637 (inactive)
GGUGAUCUGGACCAAGAUGTT against Lcp1 | -0.52 (inactive)
CAGGGCAAGGUGAUAUCUGTT against Olfr1411 | -0.428 (inactive)
CCAUAUCGAGUACCUCCAATT against Rtn4rl1 | -0.522 (inactive)
GGUGCUUAAUUCCUGUCCCTT against Ggn | -0.855 (inactive)
GGCGAGAAAUUCUUCACAUTT against Plxna3 | -1.51 (inactive)
GGGCUGAAGUGAAACCAGATT against D930048N14Rik | 0.415 (inactive)
GGAAUGAGAAGAGAGGAUCTT against Rpp25 | -0.239 (inactive)
GGGACUAAUGUUUUGCCUATT against Krt16 | -2.62 (active)

Sequence | z-score
GGUCUGUAUCCCACUUUUCTT against Dalrd3 | -2.15 (active)
GGUGGUGUUAAAAUAUACUTT against Gnl3 | 3.07 (active)
GGAGUGUUGCCAGUUCCUATT against Tctn2 | -0.434 (inactive)
GGACUCAUCUUUAUUAUUCTT against Olfr393 | -0.324 (inactive)
GGCCUUCACCAAAAGCAUCTT against Ncf2 | -0.661 (inactive)
CGACUUCACCUUAUUCCUGTT against Nle1 | 0.811 (inactive)
GGAUGAAGACAGUCAAAUGTT against Lypd3 | 0.261 (inactive)
GGACAGACUGAUUAAGAAATT against Paqr8 | -0.569 (inactive)
CCAAGGUAUGAAGAUAUUUTT against Rfpl4 | 0.575 (inactive)
GCACUUCCCUCCCUAUGCATT against Cep20 | -2.11 (active)
UCAUAGCAGAGAUUAGAAUTT against Hsfy2 | -0.951 (inactive)
GGAGCAUCAUUAUUCUGCATT against Gm527 | -0.0903 (inactive)
CGUGCAAGCAGUGAUUUUGTT against Smpx | -1.33 (inactive)
GGAACUGGAAGAGAAUGAGTT against Sdc4 | 0.862 (inactive)
GCAACAAUGAGAGACCACATT against Htr5a | 3.27 (active)
GCCUAAUCAUUCCCAGCAUTT against Oog2 | 0.211 (inactive)
GGAAUUCUUUCCAAACUGGTT against Steap1 | -0.0141 (inactive)
CCUUGCAGCAUCAGGACUUTT against Ascl2 | 4.06 (active)
GCAUUUGGGCAACGAGAUGTT against Nr5a1 | -1.3 (inactive)
CCCGUCACCACUUAACAUGTT against Rasal2 | 0.699 (inactive)
GGCCAUUAACCAGUCUAUCTT against Cdhr5 | 0.977 (inactive)
GGAACUUAAGAACUUUCUATT against Calb1 | 2.3 (active)
GGACUCUGAAGAGGAAAAGTT against Pds5b | -0.266 (inactive)

Sequence | z-score
CUACGUGCUAGCUCAAGGATT against Mmp28 | -1.1 (inactive)
GGCUGUGAUCUCCUGGCUUTT against Rnft2 | -1.46 (inactive)
GGAGUUUCAGCAGUCGUGATT against Prkrip1 | -0.94 (inactive)
GCUCGAAGAAAGGCCCUGATT against B430306N03Rik | -0.509 (inactive)
AGGUCAAUAAAGAGUGUGATT against Fam25c | -1.66 (inactive)
CGCAGUGAGGAGUAUGAAGTT against Nin | 3.53 (active)
GGGCCAGACUCCAUACUAUTT against Arid1a | 3.71 (active)
GCUAAGGACUCAGCAAAACTT against Coq5 | 0.733 (inactive)
GGCCAUUAUUCGUGAGUUGTT against Armc10 | 2.11 (active)
GGAUGAAAAAUCAGUACUUTT against Aadac | -2.02 (active)
GGACUAUGCAGUUUUAUUGTT against Chrac1 | -0.201 (inactive)
CCCUCUCCCUUCAAUGUGGTT against Cblif | -1.38 (inactive)
GGAUUUAAUGGUAAAUCACTT against Relch | 0.034 (inactive)
GUAGUAACCAGAUCUUAUATT against Vmn1r29 | 0.496 (inactive)
GGUGAUGUAUGUUACGCUGTT against Srsf1 | -0.00436 (inactive)
GCAGUACGCUGCAUUUAAATT against Mtrf1l | 0.551 (inactive)
GGUUUAACUGUAGCAUAAGTT against Pde12 | -0.0106 (inactive)
GCCAUGUCAAUCAAUCACUTT against Nucks1 | -2.57 (active)
GGAGAAGUAAAACUCGAAGTT against Rwdd2a | 0.276 (inactive)
GGACAUUAAGAGUGGAAAGTT against Nucb1 | 0.777 (inactive)
CGAUCGAAUCCUUAAGUACTT against Ttll1 | -0.0193 (inactive)
GGAAGAACACAAGUGUUUUTT against Trem3 | -0.626 (inactive)
